Inconclusive results are not listed. Active and inactive are the calls of the source. The calls were made as follows: active = hit-call score of the fitted dose curve at least 0.9, where 1 is the maximum; inconclusive = response in the unintended direction; inactive = score below 0.9.
Target: Nuclear receptor subfamily 1 group I member 3 (Homo sapiens) (UniProt Q14994)
Experiment: ATG_CAR_TRANS: Attagene TRANS-FACTORIAL HepG2 Assay for human Constitutive Androstane Receptor (CAR) (AID 2282969);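 also: activators raise reporter mRNA above DMSO so AC50 marks induction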
Conditions: HepG2 Attagene TRANS-FACTORIAL CAR reporter
Protocol: ATG_TRANS is a cell-based, multiplexed-readout assay that uses HepG2, a human liver cell line, with measurements taken at 24 hours after chemical dosing in a 24-well plate.ATG_CAR_TRANS is one of 30 assay component(s) measured or calculated from the ATG_TRANS assay. It is designed to make measurements of mRNA induction, a form of inducible reporter, as detected with fluorescence intensity signals by Reverse transcription polymerase chain reaction (RT-PCR) and Capillary electrophoresis technology.Data from the assay component ATG_CAR_TRANS was analyzed into 1 assay endpoint. This assay endpoint, ATG_CAR_TRANS, was analyzed in the positive analysis fitting direction relative to DMSO as the negative control and baseline of activity. Using a type of inducible reporter, measures of mRNA for gain-of-signal activity can be used to understand the reporter gene at the transcription factor-level as they relate to the gene NR1I3. Furthermore, this assay endpoint can be referred to as a primary readout, because this assay has produced multiple assay endpoints where this one serves a reporter gene function. To generalize the intended target to other relatable targets, this assay endpoint is annotated to the nuclear receptor intended target family, where the subfamily is non-steroidal.
Human liver HepG2 cells are transiently transfected with multiple reporter transcription units (MRTUs) in 6-well plates using FuGene 6 reagent (Roche; 3 ml FuGene/1 mg DNA). The MRTU constructs are regulated by a cis-regulating element (promoter). […] A major difference between the CIS and TRANS system is that in CIS activities of endogenous TFs are measured, whereas the TRANS assay evaluates changes in activities of exogenous, chimeric NR-Gal4 proteins. […] At the end of 24 hour incubation, total RNA was isolated using TriZol reagent (Invitrogen). The isolated RNA is then reverse-transcribed using oligo(dT) primer and Mo-MLV reverse transcriptase (Invitrogen) with DNAse I (Ambion) treatment for 30 min. The one-tenth of the produced cDNA was amplified by PCR using Taq DNA polymerase (Invitrogen) and two reporter sequence-specific primers. The PCR products were fluorescently labeled by primer extension with 6-arboxyfluorescein (6-FAM) 5'-labeled reporter sequence-specific primer (2 min at 95 C, 20 s at 68 C and 10 min at 72 C) and these products were digested with 5U of HpaI (New England Biolabs) for 2h at 37 C. The fragments were purified using Qiaquick PCR columns (Qiagen), analyzed on an ABI 3130xL genetic analyzer (Applied Biosystems) with peak positions identified by using a set of X-rhodamine (ROX)-labeled MapMarker1000 molecular weight standards (BioVentures). The raw capillary electrophoresis data was processed using Attagraph software (Attagene).

Chain of Nuclear receptor subfamily 1 group I member 3 (Homo sapiens) (Q14994 whole entry, looked up): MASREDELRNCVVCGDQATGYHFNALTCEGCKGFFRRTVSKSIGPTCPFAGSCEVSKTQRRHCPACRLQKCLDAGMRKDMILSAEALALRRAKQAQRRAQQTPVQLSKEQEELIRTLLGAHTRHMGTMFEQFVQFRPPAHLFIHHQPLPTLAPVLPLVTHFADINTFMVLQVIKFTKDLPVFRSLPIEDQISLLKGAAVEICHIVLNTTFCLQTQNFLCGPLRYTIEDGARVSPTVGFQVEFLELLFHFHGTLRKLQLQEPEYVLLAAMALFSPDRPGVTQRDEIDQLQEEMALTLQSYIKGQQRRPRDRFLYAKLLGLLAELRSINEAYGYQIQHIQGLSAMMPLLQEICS

Compound | outcome
C/C=C/C(=O)C1=C(C)CCCC1(C)C | inactive
Cc1ccc(N=Nc2c(O)ccc3ccccc23)c(C)c1 | inactive
O=C(O)CN(CCCN(CC(=O)O)CC(=O)O)CC(=O)O | inactive
O=C(O)C(F)(F)OC(F)(F)C(F)(F)OC(F)(F)C(F)(F)OC(F)(F)C(F)(F)C(F)(F)C(F)(F)F | inactive
CCCCN(C)C | inactive
c1ccc(CNc2ncnc3c2ncn3C2CCCCO2)cc1 (stereo not given) | inactive
Cc1ccc2ccc3ccc(C)cc3c2c1 | inactive
CCC(C)c1ccccc1O (stereo not given) | inactive
CCOC(=O)CN[C@@H](C(=O)N1CC[C@H]1C(=O)NCc1ccc(/C(N)=N/O)cc1)C1CCCCC1 | inactive
CCOCCOCC | inactive
O=S(=O)(O)C(F)(F)C(F)(F)C(F)(F)C(F)(F)C(F)(F)C(F)(F)C(F)(F)C(F)(F)C(F)(F)C(F)(F)F | inactive
Cc1ccc(C(=O)c2ccccc2)cc1 | inactive
C=COC(=O)C(C)(C)CCCCCC | inactive
Cc1cc(C(C)(C)C)c(O)c(C(C)(C)C)c1 | inactive
CCCCCCCCCCCCCCCC(=O)OC | inactive
O=C(c1cc(O)c(O)c(O)c1)c1ccc(O)c(O)c1O | inactive
CCCCCCCCCCCCCCCCCC[N+](C)(C)Cc1ccccc1 | inactive
O=P(O)(O)CCC(F)(F)C(F)(F)C(F)(F)C(F)(F)C(F)(F)C(F)(F)C(F)(F)C(F)(F)F | inactive
C=CC(C)(CCC=C(C)C)OC(C)=O (stereo not given) | inactive
Oc1cc2ccccc2cc1O | inactive

Compound | outcome
Nc1cc(Cl)c(-c2cc(Cl)c(N)cc2Cl)cc1Cl | inactive
FC(F)(F)C(F)(F)C(F)(F)Br | inactive
c1cnc2c(c1)ccc1cccnc12 | inactive
NNc1nc(-c2ccc([N+](=O)[O-])cc2)cs1 | inactive
CCOC(OCC)C(=O)c1ccccc1 | inactive
c1cc2cccc3c4cccc5cccc(c(c1)c23)c54 | inactive
FCOC(C(F)(F)F)C(F)(F)F | inactive
CC(C)(C)c1ccc(O)c(O)c1 | inactive
O=C(O)c1cccc(C(=O)O)n1 | inactive
O=C(O)C(=O)O | inactive
Cc1ccc(C)c(S(=O)(=O)O)c1 | inactive
C=CC(=C)CC/C=C(\C)CCC=C(C)C | inactive
FC(F)(F)N1C(F)(F)C(F)(F)OC(F)(F)C1(F)F | inactive
CC(C)(C)c1ccc(CCC=O)cc1 | inactive
CC(C)(C)C1CCCCC1O (stereo not given) | inactive
NC(=NCCCCCCN=C(N)/N=C(\N)Nc1ccc(Cl)cc1)/N=C(\N)Nc1ccc(Cl)cc1 | inactive
CC(C)(O)C(=O)c1ccccc1 | inactive
Clc1ccc(Nc2nnc(Cc3ccncc3)c3ccccc23)cc1 | inactive
O=C1OC2(c3ccccc31)c1cc(I)c(O)c(I)c1Oc1c2cc(I)c(O)c1I | inactive
CCCCCc1ccc(O)cc1 | inactive

From PubChem BioAssay (EPA / NIEHS)
